Bioassay records deposited in PubChem by National Center for Advancing Translational Sciences (NCATS).
Giardia FBPA inh-1 = inhibitors of Giardia lamblia fructose-1,6-bisphosphate aldolase; A8B2U2; Potency, µM (highest dose often 59.6 µM), inactives show top-dose activity, negative = inhibition, actives largely listed as inhibitors; AID 2451; purified Giardia FBPA; actives 0.71% (n = 290,000); note: nearly all actives have a fitted effect of over 55% in size
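Giardia FBPA (40 nM reagent) was preincubated 10 min at RT with compound (up to 57.5 uM final), then substrate plus GAPDH/TPI/NAD/arsenate coupling system with diaphorase/resazurin was added; resorufin fluorescence (525/598 nm) was read after 20 min.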
Cruzain inh Det = cruzain (T. cruzi) inhibition with detergent. P25779. purified cruzain, Z-FR-AMC fluorescence, 0.01% Triton. AID 1478. actives 0.43% (n = 200,000). Potency, µM, inactives show max response, negative = inhibition, usual class: inhibitors;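 note: plate controls were neutral wells for no effect and buffer without enzyme for full effect; nearly all actives have a fitted effect of over 40% in size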
Target sequence (P25779 123-467 limits assumed): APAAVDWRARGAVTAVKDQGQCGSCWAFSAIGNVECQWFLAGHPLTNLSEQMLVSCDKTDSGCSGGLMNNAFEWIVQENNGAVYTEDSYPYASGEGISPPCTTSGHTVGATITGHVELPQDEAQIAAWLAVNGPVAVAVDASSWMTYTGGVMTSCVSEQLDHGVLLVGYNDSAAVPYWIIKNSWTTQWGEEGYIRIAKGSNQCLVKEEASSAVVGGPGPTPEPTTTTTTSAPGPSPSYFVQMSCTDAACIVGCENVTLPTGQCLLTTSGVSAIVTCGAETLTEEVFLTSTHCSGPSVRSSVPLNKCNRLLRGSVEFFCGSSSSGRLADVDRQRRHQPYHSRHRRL
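In this qHTS format, compounds are incubated with 1.5 nM cruzain for 15 min at room temperature before 2 uM Z-FR-AMC is added. Release of AMC is followed at 360/450 nm, and progress is taken as the 60 s fluorescence difference.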
Cruzain inh noDet = inhibitors of Trypanosoma cruzi cruzain without detergent; purified cruzain, Z-FR-AMC fluorescence, no detergent; Potency, µM, for inactives: max response, negative = inhibition, most hits filed as inhibitors; actives 2.3% (n = 200,000);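 note: plate controls were enzyme without inhibitor for no effect and buffer without enzyme for full effect; nearly all actives have a fitted effect of over 40% in size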
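Detergent-free condition (0.00005% Triton X-100) in acetate buffer pH 5.5 with DTT. 1.5 nM enzyme and compound were pre-mixed 15 min, then 2 uM Z-FR-AMC substrate added; reaction progress from fluorescence change between first and third reads (60 s).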
Giardia growth = Giardia lamblia growth inhibition; shares compounds with Giardia FBPA inh-1; Giardia lamblia trophozoite growth inhibition; Potency, µM (series often up to 57.5 µM), without a hit: at the highest dose activity change, negative = inhibition, actives largely listed as inhibitors; actives 5% (n = 1,500); AID 2785;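 note: trophozoites exposed to compound for 48 h at 37 °C; nearly all actives have a fitted effect of over 70% in size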
Mammal cell tox = counter-screen for Giardia aldolase inhibitors: mammalian cell toxicity | shares compounds with Giardia FBPA inh-1 | mammalian cell viability counter-screen, qHTS | Potency, µM (highest dose often 57.5 µM), without a hit: top-dose viability change, negative = toxicity, most hits filed as inhibitors | actives 4% (n = 1,500) | AID 2786;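 note: Chinese hamster ovary cells used as mammalian cytotoxicity surrogate; viability measured as cellular ATP by luminescence; compound exposure lasted 48 h before reading; nearly all actives have a fitted effect of over 60% in size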
Giardia FBPA inh-2 = confirmation of Giardia fructose-bisphosphate aldolase inhibitors. actives 5% (n = 1,500). AID 2787. purified Giardia aldolase enzyme activity, qHTS. Potency, µM (series often up to 57.5 µM), inactives show at the highest dose activity change, negative = inhibition, hits mostly inhibitors. shares compounds with Giardia FBPA inh-1; note: nearly all actives have a fitted effect of over 45% in size
Rabbit FBPA inh = selectivity test for Giardia aldolase inhibitors: rabbit aldolase; Potency, µM (highest dose often 57.5 µM), for inactives: top-dose activity, negative = inhibition, hits mostly inhibitors; Rabbit muscle FBPA enzyme inhibition, selectivity counter-screen; AID 2794; shares compounds with Giardia FBPA inh-1; actives 4% (n = 1,500); note: nearly all actives have a fitted effect of over 60% in size
Target sequence (P00883 whole entry, looked up): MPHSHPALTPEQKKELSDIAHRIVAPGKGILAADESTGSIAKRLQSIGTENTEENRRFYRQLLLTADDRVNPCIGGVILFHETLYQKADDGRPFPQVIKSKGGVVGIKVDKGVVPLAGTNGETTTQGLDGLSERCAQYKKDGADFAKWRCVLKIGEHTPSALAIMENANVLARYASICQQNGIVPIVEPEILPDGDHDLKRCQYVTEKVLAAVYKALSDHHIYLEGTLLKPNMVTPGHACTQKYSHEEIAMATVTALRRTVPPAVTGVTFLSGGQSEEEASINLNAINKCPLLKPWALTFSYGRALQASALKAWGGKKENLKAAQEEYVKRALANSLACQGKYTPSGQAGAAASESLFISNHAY
GAPDH coupling = GAPDH inhibition flagged for Giardia aldolase hits. shares compounds with Giardia FBPA inh-1. GAPDH coupling enzyme counterscreen, biochemical, qHTS. Potency, µM (highest dose often 57.5 µM), inactives show at the top dose activity change, negative = inhibition, most hits filed as inhibitors. actives 6% (n = 1,500); note: nearly all actives have a fitted effect of over 55% in size
The depositor's hits bear a star; [ ] = dose if it differs, or a comment. This excerpt belongs to a sample that is enriched for hits. Calls come from the whole dose curve; as a rule, active = well fitted curve in the direction sought with a large enough effect; inconclusive = small, poorly fitted or top-dose-only effect, or another doubt; inactive = no such curve, though single readings can be large; an effect the other way counts as inactive or inconclusive. Unless noted, % is set by controls: 0 for no effect and ±100 for the full control effect; potency is the fitted concentration of half-maximal effect.

Results for Cc1nc(N)sc1-c1csc(Nc2cccc(C(=O)O)c2)n1 ?
Giardia FBPA inh-1: 17.8µM*; Giardia growth: -22.5%; Mammal cell tox: 5.8%; Giardia FBPA inh-2: inconclusive; Rabbit FBPA inh: 31.6µM*; GAPDH coupling: 31.6µM*

How did FC(F)(F)c1cc(NC(=S)N2c3ccccc3-n3cccc3[C@H]2c2cccnc2)cc(C(F)(F)F)c1 do in these assays?
Cruzain inh Det: -2.6%; Cruzain inh noDet: -10.8%

Results for O=C(Cn1cc([N+](=O)[O-])cn1)NCCc1nc2ccccc2[nH]1 ?
Giardia FBPA inh-1: 1.4%

Results for Cn1c(-c2cccc([N+](=O)[O-])c2)cnc1NCc1cccc(F)c1 ?
Giardia FBPA inh-1: 28.2µM*; Giardia growth: -8.5%[10.4 µM]; Mammal cell tox: -21.1%; Giardia FBPA inh-2: -4.6%; Rabbit FBPA inh: 3.0%; GAPDH coupling: 4.9%

How did CSCC[C@H](NC(=O)[C@H](CC(C)C)NC(=O)[C@H](CO)NC(=O)[C@H](CCC(=O)O)NC(=O)[C@H](CC(C)C)NC(=O)[C@H](Cc1ccc(O)cc1)NC(=O)[C@H](CCCCN)NC(=O)[C@H](CCCCN)NC(=O)[C@H](C)NC(=O)[C@H](CO)NC(=O)[C@H](CC(C)C)NC(=O)[C@H](CCC(N)=O)NC(=O)CNC(=O)[C@H](CC(C)C)NC(=O)[C@H](CC(C)C)NC(=O)[C@H](CCCCN)NC(=O)[C@H](CO)NC(=O)[C@H](Cc1ccccc1)NC(=O)[C@H](CC(=O)O)NC(=O)[C@H](CO)NC(=O)[C@@H](NC(=O)[C@H](Cc1ccccc1)NC(=O)[C@@H](NC(=O)CNC(=O)[C@H](CC(=O)O)NC(=O)[C@H](C)NC(=O)[C@@H](N)Cc1cnc[nH]1)C(C)C)[C@@H](C)O)C(N)=O do in these assays?
Giardia FBPA inh-1: 4.3%

How did CCOC(=O)c1cccc(NC(=O)Nc2ccc3c(c2)N(C)C(=O)c2ccccc2S3)c1 do in these assays?
Cruzain inh Det: -5.1%; Cruzain inh noDet: inconclusive

Results for Cc1cc2nc(-c3cccc(NC(=O)CSc4ccc(Cl)cc4)c3)oc2cc1C ?
Cruzain inh Det: 0.3%; Cruzain inh noDet: -4.2%

How did Cc1ccc(OCC(=O)Nc2nonc2-c2ccc(C)c(C)c2)cc1C do in these assays?
Cruzain inh Det: -2.9%; Cruzain inh noDet: -9.0%

How did CCN(CC)S(=O)(=O)c1cccc(C(=O)N/N=C/c2ccccn2)c1 do in these assays?
Giardia FBPA inh-1: 17.7µM*; Giardia growth: -29.8%; Mammal cell tox: 8.7%; Giardia FBPA inh-2: 9.0%; Rabbit FBPA inh: 7.7%; GAPDH coupling: 6.6%

What do the screens show for `Cc1ccc(CN(Cc2ccccc2)C(=S)NCC(=O)NCc2cccnc2)o1`?
Giardia FBPA inh-1: 15.8µM*; Giardia growth: -12.3%; Mammal cell tox: -11.6%; Giardia FBPA inh-2: 2.7%; Rabbit FBPA inh: 4.9%; GAPDH coupling: 3.7%

How did NC(=S)Nc1ccc(Cl)c(Cl)c1 do in these assays?
Giardia FBPA inh-1: -4.0%

Results for COc1ccc(NN=Nc2nc3c([nH]2)c(=O)n(C)c(=O)n3C)cc1 ?
Giardia FBPA inh-1: 17.7µM*; Giardia growth: inconclusive; Mammal cell tox: -10.5%; Giardia FBPA inh-2: 12.6µM*; Rabbit FBPA inh: inconclusive; GAPDH coupling: inconclusive

Results for COc1ccc(-c2nc3scc(CCNS(=O)(=O)c4cccs4)n3n2)cc1 ?
Cruzain inh Det: 1.1%; Cruzain inh noDet: 20.6%

Results for COc1ccc(C(=O)NCc2ccc3c(c2)cc(C)n3C)cc1 ?
Giardia FBPA inh-1: 3.0%

What do the screens show for `Cc1cccc(Cn2cc(C(=O)Nc3ccc(S(N)(=O)=O)cc3)ccc2=O)c1`?
Cruzain inh Det: -2.4%; Cruzain inh noDet: 28.8%

How did CNC(=S)N(C)CCc1cc2c(c(OC)c1C=C1C(=O)NC(=O)NC1=O)OCO2 do in these assays?
Giardia FBPA inh-1: 7.06µM*; Giardia growth: -8.9%[38.3 µM]; Mammal cell tox: -6.1%; Giardia FBPA inh-2: -8.7%; Rabbit FBPA inh: 0.5%; GAPDH coupling: 2.5%

Results for CC(C)n1cnc2c(=S)nc[nH]c21 ?
Giardia FBPA inh-1: 3.15µM*; Giardia growth: 5.7%[38.3 µM]; Mammal cell tox: -2.1%; Giardia FBPA inh-2: -1.7%; Rabbit FBPA inh: -20.3%; GAPDH coupling: inconclusive

Results for CCOC(=O)c1cc(-c2ccc(F)cc2)n(CCC(=O)NCc2ccc(C)cc2)c1C ?
Cruzain inh Det: -8.8%; Cruzain inh noDet: inconclusive

What do the screens show for `CCN1CCN(C(=S)c2ccc(OC)cc2)CC1`?
Giardia FBPA inh-1: 4.46µM*; Giardia growth: 2.5%[38.3 µM]; Mammal cell tox: 1.4%; Giardia FBPA inh-2: -4.8%; Rabbit FBPA inh: 3.2%; GAPDH coupling: -8.5%

How did COc1ccc(-c2nnc(SCC(=O)c3ccc(NC(C)=O)cc3)o2)cc1OC do in these assays?
Cruzain inh Det: -2.3%; Cruzain inh noDet: 6.8%

How did CON/C=N/C(=S)Nc1ncc(C(F)(F)F)cc1Cl do in these assays?
Giardia FBPA inh-1: 6.29µM*; Giardia growth: inconclusive; Mammal cell tox: -1.6%; Giardia FBPA inh-2: 4.3%; Rabbit FBPA inh: 13.8%; GAPDH coupling: 2.9%

What do the screens show for `[CH3][Hg][Cl]`?
Cruzain inh Det: 4.3%; Cruzain inh noDet: 3.6%

What do the screens show for `N#Cc1nc(-c2ccc(COc3ccccc3)o2)oc1NCc1ccccc1`?
Cruzain inh Det: -3.8%; Cruzain inh noDet: -24.3%

Results for O=C(COC(=O)CCSc1ccccc1)Nc1ccc(F)cc1Cl ?
Giardia FBPA inh-1: 8.8%; Cruzain inh Det: inconclusive; Cruzain inh noDet: -12.0%

What do the screens show for `O=C(O)CCC(=O)c1ccc[nH]1`?
Cruzain inh Det: 0.9%; Cruzain inh noDet: 11.8%

Results for CCOc1ccc(C(=S)N2CCN(C)CC2)cc1 ?
Giardia FBPA inh-1: 17.7µM*; Giardia growth: -23.9%; Mammal cell tox: -7.8%; Giardia FBPA inh-2: -5.3%; Rabbit FBPA inh: 0.7%; GAPDH coupling: 0.7%

Results for CCCC/C=C/[C@H](c1ccccc1)[C@H](CO)Cc1ccccc1 ?
Giardia FBPA inh-1: -3.0%

What do the screens show for `COc1ccc(NC(=O)C2CCCN(S(=O)(=O)c3ccc4c(c3)CCCC(=O)N4)C2)cc1OC` (stereo not drawn)?
Cruzain inh Det: -1.8%; Cruzain inh noDet: 4.4%

How did Clc1ccccc1CNCCCSc1nnnn1-c1ccccc1 do in these assays?
Cruzain inh Det: -1.2%; Cruzain inh noDet: -7.6%

What do the screens show for `C=CCc1cc(OC)ccc1OCCCCn1cncn1`?
Giardia FBPA inh-1: 31.6µM*; Giardia growth: inconclusive; Mammal cell tox: 12.1%; Giardia FBPA inh-2: 0.6%; Rabbit FBPA inh: 12.7%; GAPDH coupling: -6.8%

What do the screens show for `CCOc1cccc(-c2nnc3sc(-c4ccc(C)cc4)nn23)c1`?
Giardia FBPA inh-1: 1.8%; Cruzain inh Det: -3.0%; Cruzain inh noDet: inconclusive
